# The supplement of paper PMC4466236
# The full ranking holds about 33,000 sequences; the median of “E-score (dimensionless, -0.5 to 0.5)” is about -0.058, and the highest 2% start at about 0.35. Shown is part of a subset that was picked to be rich in the highest values.
# Test system: MvaT
# Test: PBM 8-mer E-score (mean of HK and ME arrays) (E-score (dimensionless, -0.5 to 0.5)); higher = stronger relative binding preference
# Outline: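 Full-length P. aeruginosa MvaT carrying an N-terminal glutathione S-transferase tag was tested by protein binding microarray following a previously described protocol. Two universal double-stranded 60-mer arrays, ME and HK, were used, each with a constant 25-mer primer region and a variable 35-mer region covering all 8-mers. The rank-based E-score is the mean of the two arrays, parsed with a custom script. Its range runs from -0.5 to 0.5 for each 8-mer.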
row,Sequence,PBM 8-mer E-score
1,TAAAAAAA,0.321
2,CATACTAA,0.198
3,TGGTGCAA,0.0798
4,ATGAATAA,0.368
5,AATTATCA,0.325
6,GTACATTA,0.308
7,GTTTTCAA,0.148
8,ATATGTTA,0.423
9,AACTTTAT,0.357
10,CTAATCAG,-0.0597
11,GGCTCACC,-0.247
12,CGTAATAG,0.173
13,ACTGGAAG,-0.0943
14,TATTCGGA,-0.000615
15,ATACCGAG,-1.06e-05
16,ATAACAAG,0.283
17,AACATATC,0.286
18,AGGGAGAG,-0.161
19,AACTATGT,0.258
20,ATTGGTAC,0.139
21,CTGTATAA,0.264
22,TCTATTAA,0.285
23,TGTATAAA,0.258
24,AGATTAAT,0.379

row,Sequence,PBM 8-mer E-score
1,GGTATAGA,0.08
2,GAGTATTA,0.269
3,ATGGGTAC,-0.0802
4,ATGTTTAG,0.212
5,TCCATCAA,-0.032
6,CAATATGG,0.156
7,GAAATAGA,0.158
8,CAACCCTG,-0.133
9,GAAGTTGA,0.0448
10,AATAATGA,0.361
11,GAATATTC,0.349
12,GACTATAA,0.316
13,TAGAGACA,0.123
14,GGCAATAA,0.228
15,GGTATAAC,0.226
16,ACAGCATA,0.147
17,AAATATAA,0.442
18,ACCCGGGA,-0.218
19,GTAATATA,0.436
20,AGGGCCCG,-0.227
21,AAAATACA,0.25
22,AATTGTTA,0.377
23,ACTTATTC,0.229
24,AACTAGTA,0.303

row,Sequence,PBM 8-mer E-score
1,AAAATTTT,0.354
2,GTTTAACA,0.281
3,AATAAGTA,0.387
4,AACACACA,0.187
5,AATAAATG,0.33
6,CGGTTATC,0.0552
7,AGTTATCA,0.242
8,TCAATTAA,0.237
9,CTAAATGA,0.126
10,CATAAATC,0.163
11,ATTTACTG,0.247
12,ACATTAGG,0.0719
13,ATACTATA,0.377
14,ACAGTCTA,-0.0014
15,ACTATTAA,0.411
16,ATTACTCG,0.169
17,AAATACCG,0.271
18,GCGTATAA,0.201
19,GAGGCCCA,-0.232
20,GCTAGGAA,-0.167
21,CGCACACG,-0.149
22,CGTTATAC,0.21
23,AATTAATC,0.366
24,AATTAAAC,0.382

row,Sequence,PBM 8-mer E-score
1,ATCGGCGC,-0.104
2,ATTATTTC,0.352
3,CAAAGTAA,0.216
4,GTATTTGA,0.319
5,AGTTGCAT,0.182
6,ACACCGGC,-0.133
7,TCACGCAA,-0.124
8,CCTGCTCC,-0.302
9,ATAAATAA,0.442
10,CACTTATG,0.12
11,GTTTATCA,0.19
12,ACAAATGC,0.0069
13,AATAACAA,0.38
14,TAAAATTA,0.288
15,TAACTAAA,0.312
16,AAAATGAA,0.226
17,TCATGACA,-0.0413
18,GCTATTAA,0.272
19,ATTATTTG,0.351
20,ACAATCAC,0.00599
21,ACTATTAT,0.425
22,AGTATAAA,0.381
23,AGATATAT,0.46
24,GACGCTGC,-0.183

row,Sequence,PBM 8-mer E-score
1,AGTAGATA,0.202
2,GAATAATC,0.188
3,GCATACCA,-0.104
4,ATTATGTA,0.377
5,CATAAACA,0.221
6,AGTAATAA,0.327
7,CAGTTATA,0.36
8,ACTTAATC,0.187
9,ATAAGTAC,0.305
10,CAACACTA,0.11
11,GAATTTCA,0.108
12,ATACCCAG,0.103
13,ATAAATCA,0.295
14,AATCTTGT,0.0955
15,ATGATAAC,0.178
16,ATACACAG,0.0306
17,GAAACTTA,0.235
18,AGGAGAAC,-0.112
19,AATAAGTG,0.254
20,GAATAATA,0.446
21,GTATATAC,0.41
22,GCATTATA,0.309
23,CAACTTTA,0.297
24,AGTAGGTG,-0.0642

row,Sequence,PBM 8-mer E-score
1,AACTCGGT,-0.0107
2,AGGTGGGC,-0.177
3,CCAACCGA,-0.0134
4,GCATCAGC,-0.135
5,GACTATTA,0.305
6,ATGTCAAC,0.0323
7,TATTAACA,0.437
8,AGGCTTAG,-0.104
9,ACTTAATA,0.4
10,CAATCCAA,-0.0468
11,TATTTAAA,0.433
12,GTAAAAAA,0.137
13,ATGTATTG,0.244
14,CAAATAAA,0.301
15,CAAAAATC,0.0508
16,GCGAGTCA,-0.112
17,ACATTAAG,0.265
18,CAATAGTA,0.264
19,CTGTGTGC,0.0347
20,GAAGATGA,-0.128
21,AACTAAAA,0.345
22,CCTTACCG,-0.129
23,AATAAAGA,0.344
24,CTAATTAA,0.413

row,Sequence,PBM 8-mer E-score
1,GATAATGC,0.151
2,ATTTGGAA,0.0956
3,AACCTTTA,0.192
4,ATCGTATA,0.115
5,CAATCGGA,-0.0769
6,CTCATATA,0.324
7,AAACAAGA,0.166
8,ATATAAGA,0.388
9,CGTTCAAG,-0.0745
10,ATAATAAC,0.422
11,GCCGAGAA,-0.0283
12,GCAAAATA,0.198
13,GTCTTATA,0.325
14,AAAACAAG,0.122
15,ATTATATG,0.416
16,GACGCGCA,-0.188
17,CATAGGGA,-0.132
18,GTATGAAA,0.222
19,AAATTAGG,0.165
20,GACACACA,0.101
21,TACAATAA,0.328
22,CAATACTC,0.106
23,TCGTATAA,0.148
24,AAAACTGA,0.0579

row,Sequence,PBM 8-mer E-score
1,AAAAATAT,0.377
2,ATTATAAA,0.462
3,GGTTATTA,0.285
4,CTCCGGTA,-0.227
5,CCGGGAGG,-0.293
6,AGTCGACG,-0.209
7,ATTGCGCA,0.111
8,GAGATTAC,0.135
9,GAAGTTAA,0.317
10,ACTATTTC,0.201
11,AATTAAAG,0.355
12,ATTAGCCC,0.0535
13,ATCAAGGC,-0.14
14,AGGCGAGA,-0.0992
15,AATAAGTC,0.298
16,GATATTTA,0.326
17,CCTTATTA,0.292
18,CTTAATTC,0.281
19,AAACATAT,0.361
20,AGTTTATA,0.424
21,CCTGGGTC,-0.264
22,GGATAAAA,0.265
23,AGGCAGAA,-0.226
24,CAAACTAC,0.248

row,Sequence,PBM 8-mer E-score
1,AGTCACAT,-0.0559
2,AAATGTAC,0.14
3,ATTATTAG,0.411
4,CGTATAAA,0.209
5,ATATGTTC,0.231
6,ATATAGCG,0.333
7,ACTTTAAG,0.254
8,CGTAAGAC,-0.107
9,CTATTTGC,0.148
10,AACTTAAG,0.333
11,CTAATGCA,-0.0396
12,AAAGTATC,0.211
13,GACATATC,0.113
14,CAAATATA,0.433
15,CGCACGTA,-0.1
16,AAATACAT,0.33
17,GCTTAAAC,0.121
18,GCTTAACA,0.0832
19,GATAACGA,0.0582
20,GTATTACA,0.224
21,AATATCCC,0.174
22,AATGTAAT,0.365
23,AGGCCTAC,-0.133
24,ATTATAGC,0.282

row,Sequence,PBM 8-mer E-score
1,AAAGACCC,-0.224
2,AAAGTATA,0.41
3,GTAAATGA,0.222
4,AACCGAAG,0.0622
5,GTTTTTTA,0.248
6,AAACCCTT,-0.0425
7,ATTTATCC,0.286
8,CACTTTCA,0.136
9,ACACTAAT,0.345
10,AGTCATTA,0.14
11,AATACAAG,0.208
12,GTCGATCA,-0.174
13,ACTTTAAT,0.414
14,AAATAACT,0.375
15,CCGCAGAC,-0.181
16,GATTTAAC,0.245
17,CATATGTA,0.252
